Experimental data taken from the supplement of paper PMC10849652.
Targets with a hit are over-represented here; the source holds about 7,900 in all. About 0.6% of all pairs of compound and target were hits.

Key:
Test in all cases: log2 fold change, soluble protein after heating vs DMSO (PISA); higher = thermal stabilisation; K562 cells, 10 uM, 30 min; active = over 0.2 and 3.5 SD of the protein, either way, in both replicates (recomputed)
IRAK-1-4 Inhibitor I = compound: C1COCCN1CCN2C3=CC=CC=C3N=C2NC(=O)C4=CC(=CC=C4)[N+](=O)[O-] [IRAK-1-4 Inhibitor I]
In short: (§1)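 K562 cells (2×10^6 cells/mL) were treated with 10 μM compound for 30 min, and aliquots were heated for 3 min over 48°C-58°C. Pooled aliquots were extracted in PBS with 0.5% NP-40 at 4°C, and the supernatant after 21,000xg for 90 min was measured by TMTpro 16plex LC-MS/MS with channel sums equalised. Reported thermal stability, relative to control samples and from duplicates, is a log2 fold change.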

ibrutinib = compound: C=CC(=O)N1CCC[C@@H](n2nc(-c3ccc(Oc4ccccc4)cc3)c3c(N)ncnc32)C1 [ibrutinib]
In short: as §1

[1] = compound: CC(=O)c1cnc2ccc(-c3cc(Cl)c(O)c(Cl)c3)nc2c1N[C@H]1CC[C@H](CN(C)C)CC1
In short: as §1

ralimetinib = compound: CC(C)(C)Cn1c(N)nc2ccc(-c3[nH]c(C(C)(C)C)nc3-c3ccc(F)cc3)nc21 [ralimetinib]
In short: as §1

[2] = compound: CC(C)(O)CC(=O)NCCn1ccc2ncnc(Nc3ccc(Oc4cccc(C(F)(F)F)c4)c(Cl)c3)c21
In short: as §1

[3] = compound: CC(C)C1=C2N=C(C=C(N2N=C1)NCC3=CC=CC=C3)NCCCCCCN
In short: as §1

[4] = compound: CC(C)C[C@@H](C=O)NC(=O)[C@H](CC(C)C)NC(=O)[C@H](CC(C)C)NC(=O)OCc1ccccc1
In short: as §1

pinometostat = compound: CC(C)N(C[C@H]1O[C@@H](n2cnc3c(N)ncnc32)[C@H](O)[C@@H]1O)[C@H]1C[C@@H](CCc2nc3cc(C(C)(C)C)ccc3[nH]2)C1 [pinometostat]
In short: as §1

[5] = compound: CC1=C(C(CC(=O)N1)C2=CC=C(C=C2)C(F)(F)F)C(=O)NC3=C(C=C4C(=C3)C=NN4)F
In short: as §1

[6] = compound: CC1=C(C2=C(C=C1)C(=O)C3=CC=CC=C3N2CCCN)C
In short: as §1

Measured: log2 fold change

PSMA3 (UniProt P25788)
inactive: IRAK-1-4 Inhibitor I -0.027 | ibrutinib -0.013 | [1] 0.008 | ralimetinib 0.037 | [2] 0.071 | [3] 0.102 | [4] -0.065 | pinometostat -0.033 | [5] -0.02 | [6] -0.014

PRIM2 (UniProt P49643)
UniProt P49643, sequence (P49643 whole entry, looked up): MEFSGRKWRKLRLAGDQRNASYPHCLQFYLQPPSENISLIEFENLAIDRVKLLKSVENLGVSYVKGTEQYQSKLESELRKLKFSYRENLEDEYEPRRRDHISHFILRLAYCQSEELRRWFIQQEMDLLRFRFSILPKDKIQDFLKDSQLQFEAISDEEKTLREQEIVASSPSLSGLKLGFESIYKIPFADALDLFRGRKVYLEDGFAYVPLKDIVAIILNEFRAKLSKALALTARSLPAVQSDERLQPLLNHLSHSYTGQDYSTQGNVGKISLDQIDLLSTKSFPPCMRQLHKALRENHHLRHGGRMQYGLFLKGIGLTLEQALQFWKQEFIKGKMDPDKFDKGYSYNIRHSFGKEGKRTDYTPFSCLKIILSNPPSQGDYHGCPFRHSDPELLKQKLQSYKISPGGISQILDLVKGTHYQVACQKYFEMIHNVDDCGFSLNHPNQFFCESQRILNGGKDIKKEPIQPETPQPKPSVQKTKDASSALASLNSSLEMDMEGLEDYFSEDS
inactive: IRAK-1-4 Inhibitor I -0.043 | ibrutinib -0.04 | [1] -0.065 | ralimetinib -0.058 | [2] -0.265 | [3] -0.213 | [4] 0.074 | pinometostat 0.005 | [5] 0 | [6] 0.059

PTRHD1 (UniProt Q6GMV3)
UniProt Q6GMV3, sequence (Q6GMV3 whole entry, looked up): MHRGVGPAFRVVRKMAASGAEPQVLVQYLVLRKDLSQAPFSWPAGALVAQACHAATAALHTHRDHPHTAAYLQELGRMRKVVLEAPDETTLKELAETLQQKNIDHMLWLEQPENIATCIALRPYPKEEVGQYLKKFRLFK
inactive: IRAK-1-4 Inhibitor I 0.155 | ibrutinib 0.004 | [1] -0.048 | ralimetinib -0.049 | [2] -0.022 | [3] 0.139 | [4] -0.01 | pinometostat 0.003 | [5] 0.054 | [6] 0.184

PELO (UniProt Q9BRX2)
inactive: IRAK-1-4 Inhibitor I -0.073 | ibrutinib 0.071 | [1] -0.106 | ralimetinib 0.122 | [2] -0.128 | [4] 0.058 | pinometostat 0.201 | [5] 0.019 | [6] 0.088
active: [3] -0.361

PHAX (UniProt Q9H814)
UniProt Q9H814, sequence (Q9H814 whole entry, looked up): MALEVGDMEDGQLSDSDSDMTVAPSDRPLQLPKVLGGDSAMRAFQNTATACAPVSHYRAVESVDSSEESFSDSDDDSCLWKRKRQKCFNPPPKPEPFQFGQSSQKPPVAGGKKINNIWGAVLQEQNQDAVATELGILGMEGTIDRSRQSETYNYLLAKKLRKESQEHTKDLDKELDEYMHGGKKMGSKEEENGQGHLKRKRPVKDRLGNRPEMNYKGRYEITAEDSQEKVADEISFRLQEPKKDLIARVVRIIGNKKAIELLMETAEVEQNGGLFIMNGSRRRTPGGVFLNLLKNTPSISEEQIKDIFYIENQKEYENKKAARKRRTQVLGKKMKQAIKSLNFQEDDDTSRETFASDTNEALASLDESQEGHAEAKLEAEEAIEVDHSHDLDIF
inactive: IRAK-1-4 Inhibitor I 0.015 | ibrutinib 0.027 | [1] -0.041 | ralimetinib 0.002 | [2] 0.024 | [3] -0.16 | [4] 0.019 | pinometostat 0.016 | [5] 0.071
active: [6] -0.253

PPT1 (UniProt P50897)
UniProt P50897, sequence (P50897 whole entry, looked up): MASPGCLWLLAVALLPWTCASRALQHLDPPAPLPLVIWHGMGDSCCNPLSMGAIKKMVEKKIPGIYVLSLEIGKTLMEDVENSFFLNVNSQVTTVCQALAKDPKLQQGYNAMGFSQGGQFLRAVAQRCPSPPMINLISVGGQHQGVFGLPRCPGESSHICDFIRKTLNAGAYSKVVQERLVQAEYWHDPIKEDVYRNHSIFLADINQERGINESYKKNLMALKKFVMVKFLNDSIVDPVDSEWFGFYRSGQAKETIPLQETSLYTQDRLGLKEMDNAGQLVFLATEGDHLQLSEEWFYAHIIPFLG
inactive: IRAK-1-4 Inhibitor I 0.041 | ibrutinib 0.049 | [1] 0.008 | ralimetinib -0.072 | [2] 0.039 | [4] 0.048 | pinometostat -0.036 | [5] 0.018 | [6] -0.06
active: [3] -0.406

PRPF40A (UniProt O75400)
inactive: IRAK-1-4 Inhibitor I -0.093 | ibrutinib -0.085 | [1] -0.149 | ralimetinib 0.095 | [2] -0.022 | [4] 0.043 | pinometostat -0.041 | [5] -0.034 | [6] 0.13
active: [3] -0.411

PLA2G15 (UniProt Q8NCC3)
inactive: IRAK-1-4 Inhibitor I 0.071 | ibrutinib -0.012 | [1] -0.018 | ralimetinib -0.057 | [2] -0.004 | [3] -0.024 | [4] 0.113 | pinometostat 0.006 | [5] -0.031 | [6] -0.141

PDCD6IP (UniProt Q8WUM4)
UniProt Q8WUM4, sequence (Q8WUM4 whole entry, looked up): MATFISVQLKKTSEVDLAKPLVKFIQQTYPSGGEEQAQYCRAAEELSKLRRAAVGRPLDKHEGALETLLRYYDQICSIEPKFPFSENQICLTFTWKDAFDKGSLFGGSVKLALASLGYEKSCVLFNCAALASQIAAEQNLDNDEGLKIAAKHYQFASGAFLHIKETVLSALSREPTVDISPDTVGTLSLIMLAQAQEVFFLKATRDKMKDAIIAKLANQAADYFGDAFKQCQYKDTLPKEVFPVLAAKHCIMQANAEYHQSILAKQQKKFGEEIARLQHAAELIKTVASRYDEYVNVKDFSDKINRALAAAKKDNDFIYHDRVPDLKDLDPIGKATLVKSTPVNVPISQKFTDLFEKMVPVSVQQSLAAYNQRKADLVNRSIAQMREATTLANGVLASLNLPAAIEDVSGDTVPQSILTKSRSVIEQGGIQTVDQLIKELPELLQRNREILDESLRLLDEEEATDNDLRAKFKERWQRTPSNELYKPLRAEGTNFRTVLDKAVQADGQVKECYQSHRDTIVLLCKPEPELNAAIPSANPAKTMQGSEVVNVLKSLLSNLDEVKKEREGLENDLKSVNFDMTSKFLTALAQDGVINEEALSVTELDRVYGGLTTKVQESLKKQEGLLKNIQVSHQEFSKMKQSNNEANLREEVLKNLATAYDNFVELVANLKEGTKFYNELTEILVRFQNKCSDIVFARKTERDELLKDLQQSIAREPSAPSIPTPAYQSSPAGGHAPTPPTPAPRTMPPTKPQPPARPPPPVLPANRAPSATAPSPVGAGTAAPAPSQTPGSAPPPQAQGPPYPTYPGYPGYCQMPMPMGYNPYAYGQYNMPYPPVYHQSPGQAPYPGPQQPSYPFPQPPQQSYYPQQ
inactive: IRAK-1-4 Inhibitor I -0.156 | ibrutinib -0.11 | [1] -0.039 | ralimetinib 0.046 | [2] -0.198 | [3] -0.327 | [4] 0.019 | pinometostat 0.084 | [5] 0.015 | [6] 0.044

PSMC5 (UniProt P62195)
inactive: IRAK-1-4 Inhibitor I -0.038 | ibrutinib -0.031 | [1] 0.008 | ralimetinib -0.014 | [2] 0.024 | [3] 0.009 | pinometostat 0.021 | [5] 0.037 | [6] 0.002
active: [4] -0.273

PRKAB2 (UniProt O43741)
inactive: IRAK-1-4 Inhibitor I 0.003 | ibrutinib 0.054 | [1] -0.115 | ralimetinib 0.223 | [2] -0.117 | [3] -0.028 | [4] -0.175 | pinometostat -0.065 | [5] 0.032 | [6] -0.053

PHF5A (UniProt Q7RTV0)
UniProt Q7RTV0, sequence (Q7RTV0 whole entry, looked up): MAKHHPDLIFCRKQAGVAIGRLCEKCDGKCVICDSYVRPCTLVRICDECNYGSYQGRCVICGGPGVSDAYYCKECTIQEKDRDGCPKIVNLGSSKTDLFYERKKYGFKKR
inactive: IRAK-1-4 Inhibitor I 0.02 | ibrutinib 0.001 | [1] 0.008 | ralimetinib 0 | [2] 0.088 | [4] -0.073 | pinometostat -0.073 | [5] 0.011 | [6] 0.109
active: [3] 0.242

PIKFYVE (UniProt Q9Y2I7)
UniProt Q9Y2I7, sequence (Q9Y2I7 whole entry, looked up): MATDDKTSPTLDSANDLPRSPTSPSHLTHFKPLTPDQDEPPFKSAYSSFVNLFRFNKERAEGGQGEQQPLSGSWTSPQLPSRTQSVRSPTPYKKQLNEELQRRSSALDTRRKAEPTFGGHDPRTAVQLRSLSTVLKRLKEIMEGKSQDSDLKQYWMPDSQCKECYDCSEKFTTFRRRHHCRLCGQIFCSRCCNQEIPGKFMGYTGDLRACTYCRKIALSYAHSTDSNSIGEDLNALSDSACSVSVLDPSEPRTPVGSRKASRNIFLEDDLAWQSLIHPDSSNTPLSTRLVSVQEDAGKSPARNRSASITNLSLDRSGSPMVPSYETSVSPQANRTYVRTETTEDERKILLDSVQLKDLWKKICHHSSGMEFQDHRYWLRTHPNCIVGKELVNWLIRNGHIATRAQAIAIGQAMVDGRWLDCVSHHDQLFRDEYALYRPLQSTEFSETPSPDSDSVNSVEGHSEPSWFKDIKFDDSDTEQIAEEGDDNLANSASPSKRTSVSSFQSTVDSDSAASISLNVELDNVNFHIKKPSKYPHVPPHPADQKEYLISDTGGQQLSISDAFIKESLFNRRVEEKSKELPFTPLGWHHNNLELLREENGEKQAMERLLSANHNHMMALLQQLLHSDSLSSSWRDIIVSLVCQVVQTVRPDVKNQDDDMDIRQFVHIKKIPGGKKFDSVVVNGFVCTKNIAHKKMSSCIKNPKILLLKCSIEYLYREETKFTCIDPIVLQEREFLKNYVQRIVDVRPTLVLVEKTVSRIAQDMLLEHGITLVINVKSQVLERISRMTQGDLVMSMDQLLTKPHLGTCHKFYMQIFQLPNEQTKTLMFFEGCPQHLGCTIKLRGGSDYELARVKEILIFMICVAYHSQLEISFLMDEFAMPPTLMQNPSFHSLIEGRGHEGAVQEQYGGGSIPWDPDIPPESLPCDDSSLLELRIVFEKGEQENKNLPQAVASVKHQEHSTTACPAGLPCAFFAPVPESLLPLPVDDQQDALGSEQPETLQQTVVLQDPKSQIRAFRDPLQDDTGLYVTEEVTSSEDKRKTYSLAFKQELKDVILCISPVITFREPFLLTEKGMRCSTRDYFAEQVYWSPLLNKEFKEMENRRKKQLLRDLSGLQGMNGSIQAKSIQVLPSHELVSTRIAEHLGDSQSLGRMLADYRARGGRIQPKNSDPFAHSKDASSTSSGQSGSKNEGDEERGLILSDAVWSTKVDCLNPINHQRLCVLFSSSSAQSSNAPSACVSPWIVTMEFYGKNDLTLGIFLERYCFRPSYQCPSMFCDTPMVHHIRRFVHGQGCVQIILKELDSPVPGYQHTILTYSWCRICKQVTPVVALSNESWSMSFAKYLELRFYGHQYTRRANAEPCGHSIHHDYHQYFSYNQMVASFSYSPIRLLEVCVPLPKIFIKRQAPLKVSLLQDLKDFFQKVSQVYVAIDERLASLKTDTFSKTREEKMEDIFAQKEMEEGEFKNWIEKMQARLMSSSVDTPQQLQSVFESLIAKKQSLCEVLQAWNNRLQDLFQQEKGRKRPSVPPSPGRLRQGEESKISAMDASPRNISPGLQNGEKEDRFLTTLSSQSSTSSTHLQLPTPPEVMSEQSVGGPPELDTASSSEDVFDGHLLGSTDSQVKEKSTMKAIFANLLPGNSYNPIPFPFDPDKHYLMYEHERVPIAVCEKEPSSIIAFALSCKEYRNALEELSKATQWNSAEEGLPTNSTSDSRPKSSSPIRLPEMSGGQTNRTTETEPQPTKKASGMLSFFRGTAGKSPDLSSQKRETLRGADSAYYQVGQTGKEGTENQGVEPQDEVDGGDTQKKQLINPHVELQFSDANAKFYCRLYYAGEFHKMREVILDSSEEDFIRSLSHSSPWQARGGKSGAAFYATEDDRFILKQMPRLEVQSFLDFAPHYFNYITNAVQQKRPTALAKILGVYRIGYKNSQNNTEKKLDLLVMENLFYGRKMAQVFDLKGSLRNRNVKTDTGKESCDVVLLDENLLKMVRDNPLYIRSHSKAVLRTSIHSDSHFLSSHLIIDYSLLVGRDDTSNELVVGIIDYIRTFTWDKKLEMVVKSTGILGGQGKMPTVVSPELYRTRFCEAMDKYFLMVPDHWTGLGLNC
inactive: IRAK-1-4 Inhibitor I -0.032 | ibrutinib -0.097 | [1] -0.07 | ralimetinib -0.002 | [2] -0.145 | [3] -0.256 | [4] 0.063 | pinometostat 0.006 | [5] 0.034 | [6] 0.012

PARL (UniProt Q9H300)
inactive: IRAK-1-4 Inhibitor I 0.019 | ibrutinib 0.007 | [1] 0.003 | ralimetinib -0.022 | [2] -0.003 | [4] 0.005 | pinometostat -0.006 | [5] 0.059 | [6] 0.017
active: [3] -0.233

PRKAR2B (UniProt P31323)
UniProt P31323, sequence (P31323 whole entry, looked up): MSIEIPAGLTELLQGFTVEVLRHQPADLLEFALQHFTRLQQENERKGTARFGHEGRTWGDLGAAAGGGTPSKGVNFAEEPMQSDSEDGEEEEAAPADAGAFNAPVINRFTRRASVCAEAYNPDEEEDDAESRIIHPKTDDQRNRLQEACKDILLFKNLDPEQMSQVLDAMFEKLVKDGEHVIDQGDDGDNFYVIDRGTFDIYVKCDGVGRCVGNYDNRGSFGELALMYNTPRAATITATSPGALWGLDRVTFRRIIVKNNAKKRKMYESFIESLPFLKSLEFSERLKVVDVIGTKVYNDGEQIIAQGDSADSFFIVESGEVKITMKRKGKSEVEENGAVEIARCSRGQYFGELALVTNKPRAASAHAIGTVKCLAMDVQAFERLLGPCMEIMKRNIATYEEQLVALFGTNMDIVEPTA
active: [1] -0.833
inactive: IRAK-1-4 Inhibitor I -0.038 | ibrutinib -0.011 | ralimetinib -0.039 | [2] -0.007 | [3] -0.068 | [4] 0.044 | pinometostat 0.108 | [5] -0.075 | [6] 0.022
